C2C12 statin – suppressors of statin myotoxicity in C2C12 myotubes, primary screen, cell-based, single point, plate reader; C2C12 myotubes + simvastatin, ATP luminescence, 48 h; scaled: DMSO 0, geranylgeraniol control 100; rescue of ATP level, % at 7.49 µM; hit rate 0.78% among 330,000; AID 602340, 2012;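 active = mean ATP rescue above about 67%, or every replicate alone reaching that limit, limit read from the data, passing the limit was not always enough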;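 note: myotubes were challenged with 10 µM simvastatin during compound exposure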
EWS-Fli block – EWS/Fli-driven NR0B1 reporter inhibitors, primary screen, A673 cells, NR0B1 luciferase, luminescence, MLPCN library | viability-normalised | inhibition, % at 12.6 µM | hit rate 0.67% among 350,000 | AID 651661, 2012;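 active = mean inhibition of at least 50% after viability correction, with every replicate also passing that limit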;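 note: firefly luciferase signal divided by Alamar Blue viability fluorescence both relative to DMSO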
Env fusion inh – inhibitors of HIV-1 Env-driven cell-cell fusion, primary screen, HeLa-JRFL effector, CEM21 target cells, luciferase. inhibition, % at 12.3 µM. hit rate 1.1% among 360,000;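 active = mean replicate inhibition score of at least 50 and every replicate individually at or above 50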;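 note: 0% = plate neutral controls and 100% = maraviroc near 300 nM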
miR122 inh – miR-122 Renilla sensor signal increase in Huh7, primary screen, miR-122 inhibitor project, cell-based, single point, plate reader; activation (reporter increase), % at 12.5 µM; AID 602342, 2012; hit rate 0.3% among 340,000; Huh7 miR-122 Renilla luciferase sensor, 48 h; neutral wells = 0, positive control = 100;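 active = mean replicate activation score at least 90 and every replicate individually at or above 90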;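 note: higher luciferase means less miR-122 activity so hits act as miR-122 inhibitors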
GSIS activator – GLuc luminescence reporter in INS-1E cells, primary screen for activators of glucose-dependent secretion of insulin; INS-1E GLuc reporter insulin secretion, 2-3 h; activation, % at 16.6 µM; hit rate 0.61% among 370,000; AID 743287, 2014;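 active = lowest replicate activation of at least 40%, so every replicate reaches that level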;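 note: 0% = median of neutral control wells and 100% = median of IBMX positive control wells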
PAX8 reporter – inhibitors of PAX8-driven TPO luciferase reporter, primary screen, RMG-I cells, single concentration; hit rate 1.2% among 360,000; inhibition, % at 12.6 µM; SteadyGlo, 24 h;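 active = mean replicate inhibition at least 60% with every replicate also reaching 60%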;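 note: luciferase light reporting Pax8 driven TPO promoter activity; plate controls were median of neutral control wells for no effect and mitoxantrone controls for full effect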
Active calls of the source: *; [ ] = dose if it differs, or a comment. In the library only some 3.1% were active in any assay of this set; here they are far more common.

O=[N+]([O-])c1ccc(N/N=C/c2cccc(O)c2)cc1 was read as C2C12 statin 12.8, EWS-Fli block -128.0, Env fusion inh -79.3, GSIS activator -22.9 and PAX8 reporter -102.4.
For O=C(Cc1ccccc1)Nc1ccc(N2CCCC2)cc1 the results were C2C12 statin -19.1 and miR122 inh -9.9.
For CN1CCN(C2=Cc3ccc(Cl)cc3Sc3ccc(F)cc32)CC1 the results were Env fusion inh 16.4 and miR122 inh -7.2.
COc1ccc(NC(=O)Nc2ccc3c(c2)C(=O)N([C@@H](C)CO)C[C@H](C)[C@@H](CN(C)C)OCCCC[C@H](C)O3)cc1 was read as C2C12 statin -0.2, EWS-Fli block 1.2, Env fusion inh -3.7[16.7 µM], miR122 inh 6.8[16.7 µM], GSIS activator 0.1 and PAX8 reporter -17.1.
For C[C@@H]1CN([C@H](C)CO)C(=O)c2cc(NC(=O)Nc3ccc(C(F)(F)F)cc3)ccc2O[C@@H](C)CCCCO[C@@H]1CN(C)CC1CCCCC1 the results were EWS-Fli block 78.1*, Env fusion inh 9.4[16.7 µM], miR122 inh -27.2[16.7 µM], GSIS activator 15.9 and PAX8 reporter -9.7.
Screening COc1ccc(NC(=O)N(C)C[C@H]2Oc3c(NC(=O)c4cnccn4)cccc3C(=O)N([C@@H](C)CO)C[C@@H]2C)cc1 returned C2C12 statin -14.7, EWS-Fli block -15.3, miR122 inh -5.1[16.7 µM] and GSIS activator 8.9.
For COc1ccc(CCC(C)Nc2ccc(F)c(F)c2)cc1 (configuration not stated) the results were GSIS activator -13.8 and PAX8 reporter -9.7.
Screening COCCCNc1nc2c(c(=O)n(Cc3ccc(Cl)cc3)c(=O)n2C)n1C returned C2C12 statin 11.5, EWS-Fli block -14.0, Env fusion inh 4.8, miR122 inh 4.9, GSIS activator -5.8 and PAX8 reporter 26.2.
Screening CC(C)NC(=O)N1CC[C@@H]2[C@@H](CO)N(C)c3ccc(Br)cc3[C@@H]21 returned C2C12 statin 19.4, EWS-Fli block 1.1, miR122 inh 3.6[16.7 µM], GSIS activator 0.3 and PAX8 reporter -9.8.
Screening O=C(CN1CCN(c2ccccn2)CC1)NCCc1ccccc1 returned C2C12 statin 111.2*, miR122 inh 0.0 and GSIS activator 3.3.
CS(=O)(=O)Nc1ccc2c(c1)[C@@H]1C[C@@H](CC(=O)NCc3ccc(Oc4ccccc4)cc3)O[C@@H](CO)[C@@H]1O2 was read as C2C12 statin -8.4, EWS-Fli block 55.5*, Env fusion inh -237.9[16.7 µM], miR122 inh -2.7[16.7 µM], GSIS activator 22.9 and PAX8 reporter 84.1*.
For COc1ccc(Cc2nc3ccccc3n2CC(=O)N/N=C/c2ccccc2)cc1OC the results were EWS-Fli block -8.0, Env fusion inh 4.6, GSIS activator -13.1 and PAX8 reporter 23.1.
For COc1ccccc1NS(=O)(=O)c1cc(NC(=O)/C=C/c2cccs2)ccc1N1CCOCC1 the results were C2C12 statin 18.0, EWS-Fli block 7.4, Env fusion inh -76.1, miR122 inh 257.9* and PAX8 reporter 15.0.
C[C@H](CO)N1C[C@H](C)[C@H](CN(C)C(=O)Nc2ccccc2)Oc2ncc(-c3cc4ccccc4o3)cc2C1=O was read as C2C12 statin 91.7*, EWS-Fli block -8.8, Env fusion inh -14.6[16.7 µM], miR122 inh -6.6[16.7 µM], GSIS activator -13.3 and PAX8 reporter -0.8.
C[C@@H]1CCCCO[C@@H](CN(C)C)[C@H](C)CN([C@H](C)CO)C(=O)c2cc(NC(=O)Nc3cccc4ccccc34)ccc2O1 was read as C2C12 statin 31.4, EWS-Fli block -7.9, Env fusion inh 18.3[16.7 µM], miR122 inh -1.9[16.7 µM], GSIS activator 21.0 and PAX8 reporter 14.0.
NC(=S)n1[nH]c(-c2ccc([N+](=O)[O-])cc2)c(N=Nc2cccc([N+](=O)[O-])c2)c1=O was read as C2C12 statin -24.6, EWS-Fli block 25.3, Env fusion inh 63.3*, miR122 inh -6.4, GSIS activator 1.5 and PAX8 reporter -1.4.
CN(C)CC(=O)N[C@@H]1CC[C@@H](CCn2cc(CN(C)C)nn2)O[C@@H]1CO was read as C2C12 statin 0.8, EWS-Fli block -7.9, Env fusion inh -18.6[16.7 µM], GSIS activator -4.8 and PAX8 reporter -11.0.
CCCC(=O)Nc1ccc2c(c1)OC[C@H](C)N(Cc1ccccc1)C[C@@H](C)[C@@H](OC)CN(C)C2=O was read as C2C12 statin 13.0, EWS-Fli block -9.4, Env fusion inh 1.3[16.7 µM], miR122 inh 17.7[16.7 µM], GSIS activator 9.0 and PAX8 reporter -1.0.
For COc1ccc(NC(=O)N(C)C[C@@H]2Oc3c(NS(=O)(=O)c4ccc(OC)cc4)cccc3C(=O)N([C@@H](C)CO)C[C@H]2C)cc1 the results were C2C12 statin 5.8, EWS-Fli block -4.4, Env fusion inh -28.6[16.7 µM], miR122 inh -0.9[16.7 µM], GSIS activator -3.0 and PAX8 reporter -13.0.
CNC[C@H]1Oc2ccc(NC(=O)Cc3cn(C)c4ccccc34)cc2CC(=O)N([C@H](C)CO)C[C@@H]1C was read as C2C12 statin -22.8, EWS-Fli block -10.6, Env fusion inh 8.8[16.7 µM], miR122 inh -3.0[16.7 µM], GSIS activator 8.4 and PAX8 reporter -3.5.
For Cc1ccc(-c2cnc(C3CC3)o2)cc1S(=O)(=O)Nc1ccccc1 the results were C2C12 statin -36.7 and miR122 inh 334.5*.
`O=C(NC1CCCC1)C(c1ccccc1F)N(C(=O)Cc1cccs1)c1ccc2c(c1)OCCO2` (configuration not stated) gave C2C12 statin 2.3, EWS-Fli block 13.3, Env fusion inh 11.9, miR122 inh 172.1*, GSIS activator -3.9 and PAX8 reporter 14.1.
Screening CCOC(=O)N(C)c1c(CC)nc2c(OCc3cc(Cl)cc(Cl)c3)cccn12 returned C2C12 statin -31.4, EWS-Fli block 18.6, Env fusion inh 56.0*, miR122 inh -1.0 and PAX8 reporter 0.9.
`CCSc1nc(C2CC2)cc(-c2cccs2)c1C#N` gave C2C12 statin 25.7, Env fusion inh -29.5, miR122 inh 3.6 and GSIS activator -21.8.
Screening COc1ccc(S(=O)(=O)N(C)C[C@@H]2Oc3ccc(NS(=O)(=O)c4ccc(Cl)cc4)cc3CC(=O)N([C@H](C)CO)C[C@@H]2C)cc1 returned C2C12 statin 20.5, EWS-Fli block -5.2, Env fusion inh 23.9[16.7 µM], miR122 inh 1.4[16.7 µM], GSIS activator -15.5 and PAX8 reporter 8.9.
Screening COc1ccc(C#Cc2ccc3c(c2)[C@]2(C(=O)N3)[C@H](c3ccc(OCCO)cc3)N3[C@H](c4ccccc4)[C@H](c4ccccc4)OC(=O)[C@H]3[C@@H]2C(N)=O)cc1 returned EWS-Fli block 12.9, Env fusion inh 0.9[16.7 µM] and PAX8 reporter 72.8*.

Screening data (PubChem)
